According to PubChem BioAssay (NCATS):
Results filed as inconclusive are left out. A number with no mark means an inactive call. The call rests on the fitted dose curve; in most records, active means well fitted inhibition curve with a large enough effect; inconclusive means small, poorly fitted or top-dose-only effect; inactive means flat fitted curve, though single readings scatter.

Assay: qHTS for Inhibitors of Plasmodium falciparum (DD2) proliferation (AID 504314);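 further: parasite DNA measured by SYBR Green fluorescence after red cell lysis; plate controls were DMSO vehicle for no effect and artemisinin wells for full effect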
Conditions: P. falciparum Dd2 in erythrocytes, SYBR Green growth, 72 h; series mostly up to 1.12 µM; activity, negative = inhibition: at the top concentration
Procedure, shortened: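 Fluorescence read-out (ex 485/em 535 nm) of SYBR Green-stained parasite DNA quantifies intraerythrocytic growth. Cultures at 0.3% parasitemia and 2.5% hematocrit were treated for 72 h; data normalized to DMSO and 0.29 uM artemisinin wells.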

| Compound | activity, negative = inhibition |
| --- | --- |
| COC(=O)C1=C(C(=O)OC)[C@@H]2N(C)c3ccc(OC)cc3[C@@]23C[C@@H](C(=O)OC)N(C(=O)C2CCC2)C3=N1 | 1.47% |
| CC#CCN1C(=O)N[C@@H](c2ccccc2)C(C(=O)OC)=C1C | 1.27% |
| COCCN1C(=O)N(C)[C@@H](c2ccccc2)C(C(C)=O)=C1C | -3.23% |
| COC(=O)C1=C(C(=O)OC)[C@@H]2N(C)c3ccccc3[C@@]23C[C@@H](CO)N=C3N1 | -4.44% |
| COc1ccc(C2=CC3=C(Br)C(=O)C(C)(OC(=O)c4cnc5ccccc5n4)C(=O)C3=CO2)cc1 (stereo unspecified) | -2.16% [at 6.11 µM] |
| COC(=O)N[C@H](CC(C)=O)c1ccc(Cl)cc1 | -9.51% [at 6.11 µM] |
| CC(C)OCCCN1C=C2C(=O)C(C)(OC(=O)CCc3ccccc3)C(=O)C=C2C=C1c1ccc(C#N)cc1 (stereo unspecified) | -3.06% |
| CCOC(=O)CNC(=O)O[C@@H]1C(=O)c2cc(OC)ccc2O[C@H]1c1ccc(OC)c(Br)c1 | -9.33% [at 6.11 µM] |
| COC/C=C/C1=CC2=CC(=O)C(C)(OC(=O)c3cnc4ccccc4n3)C(=O)C2=CN1CC(C)C (stereo unspecified) | 0.406% |
| CC1(OC(=O)CCc2ccccc2)C(=O)C=C2C=C(c3ccc(C#N)cc3)N(C3CC3)C=C2C1=O (stereo unspecified) | 0.813% |
| COC/C=C/C1=CC2=CC(=O)C(C)(OC(=O)c3cnc4ccccc4n3)C(=O)C2=CN1c1ccccc1 (stereo unspecified) | -1.3% |
| CC[C@H](C)[C@@H](NC(=O)O[C@@H]1C(=O)c2cc(Br)ccc2O[C@H]1c1cccc(OC)c1)C(=O)OC | -2.92% [at 6.11 µM] |
| COC(=O)CCC(=O)OC1(C)C(=O)C2=CN(CC(C)C)C(c3ccc(OC)cc3)=CC2=C(Br)C1=O (stereo unspecified) | -1.93% |
| CCOC(=O)CN1C(=O)NC(c2cccc(C(F)(F)F)c2)C(C(C)=O)=C1C (stereo unspecified) | 1.41% [at 6.11 µM] |
| CCOC(=O)CN1C(=O)N[C@@H](c2cccs2)C(C(=O)OC)=C1C | 1.93% |
| CCN1C(=O)NC(c2ccc(Br)cc2)C(C(=O)OC)=C1C (stereo unspecified) | 3.64% [at 6.11 µM] |
| COC(=O)C1=C(C)N(Cc2ccccc2)C(=O)N[C@H]1c1ccc(Br)cc1 | 4.37% |
| CC1(OC(=O)CCc2ccccc2)C(=O)C=C2C=C3CCCN3C=C2C1=O (stereo unspecified) | 0.572% |

| Compound | activity, negative = inhibition |
| --- | --- |
| COC(=O)CCCC1=CC2=CC(=O)C(C)(OC(=O)c3cccs3)C(=O)C2=CN1c1ccc(CO)cc1 (stereo unspecified) | -0.2% |
| COC(=O)C1=C(C(=O)OC)[C@@H]2N(Cc3ccccc3)c3ccccc3[C@@]23C[C@@H](C(=O)OC)N(C(=O)NCCBr)C3=N1 | 4.26% [at 6.11 µM] |
| COC(=O)C1=C(C(=O)OC)[C@@H]2N(C)c3ccccc3[C@@]23C[C@@H](CO)N(C(=O)c2ccco2)C3=N1 | -0.982% |
| COC(=O)C1=C(C)N(Cc2ccccc2)C(=O)N[C@H]1c1cccs1 | 2.65% |
| COC/C=C/C1=CC2=CC(=O)C(C)(OC(=O)c3cnc4ccccc4n3)C(=O)C2=CN1C1CCCCC1 (stereo unspecified) | 0.427% |
| CC(C)C(=O)N[C@@H]1CCCN1C(=O)C=Cc1ccccc1 | -0.667% [at 6.11 µM] |
| CCCCC1=CC2=C(c3ccco3)C(=O)C(C)(OC(=O)c3ccc(OC)cc3)C(=O)C2=CN1CC(C)C (stereo unspecified) | 3.13% |
| COC(=O)CCCC1=CC2=CC(=O)C(C)(OC(=O)c3cccs3)C(=O)C2=CN1Cc1ccc2c(c1)OCO2 (stereo unspecified) | 1.86% |
| COC(=O)C1=C(C(=O)OC)[C@@H]2N(C)c3ccccc3[C@@]23C[C@@H](C(=O)OC)N(S(=O)(=O)c2ccc(C#N)cc2)C3=N1 | -0.856% |
| CC1(OC(=O)CCc2ccccc2)C(=O)C=C2C=C(c3ccc(C#N)cc3)N(CCc3ccccn3)C=C2C1=O (stereo unspecified) | 1.05% |
| COC/C=C/C1=CC2=CC(=O)C(C)(OC(=O)c3cnc4ccccc4n3)C(=O)C2=CN1C(CO)CO (stereo unspecified) | 0.906% |
| O=C1c2cc(Br)ccc2O[C@@H](c2ccc3c(c2)OCO3)[C@@H]1O | -3.66% [at 6.11 µM] |
| COC(=O)CCC(=O)OC1(C)C(=O)C2=CN(CC3CC3)C(c3ccc(OC)cc3)=CC2=C(Br)C1=O (stereo unspecified) | 3.03% |
| CCCCC1=CC2=CC(=O)C(C)(OC(=O)CC)C(=O)C2=CN1CCN1CCOCC1 (stereo unspecified) | -2.84% |
| C=CC[C@]1(C(=O)OC)C=C[C@H](C)[C@@H](c2ccccc2)N1C(=O)C(F)(F)F | -3.67% [at 6.11 µM] |
| COC(=O)[C@@H]1[C@H](CCc2ccccc2)NC(=O)N(Cc2ccccc2)[C@@H]1C | 2.89% |
| COC(=O)C1=C(C(=O)OC)[C@@H]2N(C)c3ccccc3[C@@]23C[C@@H](C(=O)OC)N(S(=O)(=O)c2ccc(C)cc2)C3=N1 | 1.9% |
| COc1ccc(N2C=C3C(=O)C(C)(OC(=O)CCc4ccccc4)C(=O)C=C3C=C2c2ccc(C#N)cc2)cc1 (stereo unspecified) | -2.01% |
